Measured values published in PMC7826789 (International Journal of Molecular Sciences, 2021).

tested on: MAPKAPK2; conditions: Compound Concentration (nM):1000
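Further: KINOMEscan scanMAX binding as percent activity remaining versus control; lower means stronger binding.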

Percent Control, inactive:
Cl.O=S1CCN(Cc2ccc(-c3ccc4ncnc(Nc5ccc(OCc6ccccc6)c(F)c5)c4c3)o2)CC1 [GW576924A] 80%
COc1ccc2[nH]c3c4[nH]c5ccc(OC)cc5c4c4c(c3c2c1)C(=O)NC4=O [GW296115X] 100%
COc1cc2ncnc(Nc3ccc4c(cnn4Cc4ccccc4)c3)c2cc1OC.Cl [GW282449A] 72%
COc1cc(C=NNc2ncnc3c2cnn3-c2ccccc2)ccc1O [GW513184X] 100%
COc1ccccc1-c1cc(/C=C2\C(=O)Nc3ncc(Br)cc32)cc(Br)c1O [GW442130X] 100%
CN1CCN(C(=O)c2ccc(NC(=O)Nc3ccc(N(C)c4ccnc(Nc5ccc(CS(C)(=O)=O)cc5)n4)cc3)cc2)CC1.Cl [GW830263A] 100%
O=C1Nc2ccc(C(=O)c3ccco3)cc2C1=Cc1cc(Cl)c(O)c(Cl)c1 [GW406108X] 100%
COc1cc(/C=N/Nc2ncnc3[nH]ncc23)ccc1O [GW578748X] 100%
Cc1cc(O)cc(C)c1/C=C/c1cncc(C(N)=O)c1 [GW435821X] 100%
CCS(=O)(=O)c1ccc(OC)c(Nc2ncc(-c3cccc(F)c3)o2)c1 [GW621970X] 92%
Cl.O=C(Nc1ccc(Oc2ccc3[nH]c(NC(=O)c4ccco4)nc3c2)cc1)Nc1cc(C(F)(F)F)ccc1F [GW683134A] 94%
Nc1ncnc2occ(-c3ccc(NC(=O)Nc4cc(C(F)(F)F)ccc4F)cc3)c12 [GW770249X] 100%
O=C(Nc1n[nH]c2nc(-c3ccc(O)cc3)c(Br)cc12)C1CC1 [SB-725317] 100%
CC1=C(C(=O)Nc2ccc3[nH]ncc3c2)C(c2ccc(Cl)c(Cl)c2)CC(=O)N1 (stereo not drawn) [GSK299115A] 96%
NS(=O)(=O)c1ccc(N/N=C2\C(=O)Nc3ccc(Cl)cc32)cc1 [GW280670X] 100%
CC1=C(C(=O)Nc2ccc3[nH]ncc3c2)C(c2ccc3ccccc3c2)CC(=O)N1 (stereo not drawn) [GSK270822A] 97%
COc1cccc(-c2c[nH]c3c(N/N=C/c4ccncc4)ncnc23)c1 [GW814408X] 100%
NS(=O)(=O)c1ccc(N/N=C2\C(=O)Nc3ccc(C(=O)NCCc4c[nH]cn4)cc32)cc1 [GW300660X] 100%
CN(C)CCNC(=O)Nc1ccc(N(C)c2ccnc(Nc3ccc(CS(C)(=O)=O)cc3)n2)cc1.Cl [GW830900A] 100%
COc1ccc2cc(-c3c(-c4ccncc4)nc(-c4ccc(S(C)(=O)=O)cc4C)n3C)ccc2c1 [SB-633825] 100%
NS(=O)(=O)c1ccc(N/N=C2\C(=O)Nc3ccc(-c4cnco4)cc32)cc1 [GW276655] 100%
CN(C)c1cc2c(Nc3ccc4c(cnn4Cc4ccccc4)c3)ncnc2cn1 [GW282974X] 69%
COc1ccc2c(-c3ccnc(Nc4cccc(OC(F)(F)F)c4)n3)cnn2n1 [GW810372X] 100%
Cl.O=C(O[C@H]1CN[C@H](C#Cc2cc3ncnc(Nc4ccc5c(cnn5Cc5ccccc5)c4)c3s2)C1)N1CCOCC1 [GSK200398A] 72%
CCS(=O)(=O)c1ccc(OC)c(Nc2ncc(-c3cccc(OC)c3)o2)c1 [GW580509X] 96%
CCc1ccc(Oc2nccc(-c3c(-c4ccc(F)cc4)ncn3C3CCNCC3)n2)cc1 [SB-242719] 91%
NS(=O)(=O)c1ccc(N/N=C2\C(=O)Nc3ccc(C(=O)NCc4ccncc4)cc32)cc1 [GW300657X] 100%
COc1ccc(COc2ccc(Cc3cnc(N)nc3N)cc2OC)cc1 [GW632580X] 95%
NS(=O)(=O)c1ccc(Nc2ncc(-c3ccccc3)o2)cc1 [GW572399X] 100%
COC(=O)Nc1nc2ccc(Oc3ccc(NC(=O)Nc4cc(C(F)(F)F)ccc4F)cc3)cc2s1.Cl [GW693917A] 94%
COc1cc(C)c(N(C)C(=O)CN(C)C)cc1Nc1nc(Nc2cccc(F)c2C(N)=O)c2cc[nH]c2n1 [GSK2219385] 83%
COc1cc(N2CCN(C(C)C)CC2)ccc1Nc1nc(Nc2ccc(F)cc2C(=O)NC[C@@H](O)CO)c2cc[nH]c2n1 [GSK1392956A] 85%
CC(C)COC(=O)c1ccc2c(c1)/C(=C/Nc1ccc(S(N)(=O)=O)cc1)C(=O)N2 [GW416981X] 100%
Cl.c1ccc(Cc2nc3ccc(Nc4ncnc5ccccc45)cc3[nH]2)cc1 [GR269666A] 76%
CCn1c(-c2nonc2N)nc2c(C#CC(C)(C)O)nc(OCCNC)cc21.Cl [GSK949675] 100%
COc1cc2ncn(-c3cc(O[C@H](C)c4ccccc4Cl)c(C(N)=O)s3)c2cc1OC [GSK237701A] 100%
